The panel holds about 83,000 compounds, 20% with a hit somewhere; the sample as a whole holds those more often.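 Plates (96-well) were seeded with cells, treated with compound at one concentration, and incubated for 48 hours before percent growth was determined.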 Values without a mark were called inactive. Active and inactive are the calls of the source. Rule for the calls: active = growth percent below 10; inactive = the rest.

The subject of this assay is HL-60(TB) leukemia. The experiment in a line: NCI-60 one-dose screen, 48 h (100 = growth as untreated, 0 = no growth, -100 = all killed). Conditions: 10 µM unless noted.
As to `CN(CCSSCCN1CCOCC1)C(=O)Oc1cc2c(c3ccccc13)[C@H](CCl)CN2C(=O)c1cc2cc(OCCCN3CCC3)ccc2[nH]1`, the growth is -45.8% (active).
Then `O=c1cc(-c2ccccc2)oc2cc(OCCCC[P+](c3ccccc3)(c3ccccc3)c3ccccc3)cc(O)c12`, with -51.5% (active); and `COc1ccc(N=Nc2c(N)nn3c(-c4ccc(OC)c(OC)c4)ccnc23)cc1`, with 92%.
Turning to `CC(=O)Nc1ccc(-c2nc3cc(-c4ccc(O)cc4)ccc3n2C)cc1`, the growth was 26%.
In the case of `O=C(CSc1nnc(-c2c[nH]c3ccccc23)n1-c1ccccc1)c1ccccc1`, the growth was 87.2%.
Consider `CCCCN1C(=O)/C(=C\C(=O)c2cc3ccccc3oc2=O)c2ccccc21`, for which the growth was 74.8%.
`CN1CCCN(Cc2ccc(C(=O)Nc3cccc(Nc4ccc5c(O)cccc5n4)c3)cc2C(F)(F)F)CC1`: the growth is -7.86% (active).
On to `O=C(N/N=C/c1ccc(B(O)O)s1)c1[nH]c2ccc(Br)cc2c1-c1ccccc1`, for which the growth is -18.2% (active).
For `CC1(C)CC[C@]2(C(=O)O)CC[C@]3(C)C(=CCC4[C@@]5(C)C[C@@H](O)[C@@H]6OC(c7cccc(Br)c7)OC[C@@]6(C)C5CC[C@]43C)C2C1` (stereo not given in full) the value was 7.87% (active).
For `COc1cc(CNC(=O)C[C@H](C)CCC=C(C)C)ccc1OCc1cn(-c2ccccc2F)nn1` the value was 91.5%.
For `COC(=O)c1cc(C(C)=O)n2c3ccccc3c3ccccc3c12` the value was 101%; for `Cc1cc(C(NC(=O)CCCCCNc2cccc3c2C(=O)N(C2CCC(=O)CC2=O)C3=O)c2cccc(N(C)C)c2)c(O)c2ncccc12` (stereo not given), -15.3% (active).
Take `CN(C)c1nc(NCCNS(=O)(=O)c2ccc(C(=O)/C=C/c3ccc(Cl)cc3)cc2)nc(Nc2ccc(F)cc2)n1`: the growth is -42.7% (active).
`COc1ccc(CCN2C(=O)/C(=C/c3csc(C#N)n3)SC2=S)cc1OC`: the growth was -18% (active).
Then `CN(C)CCNC(=O)OCCCCOc1cc(O)c2c(=O)cc(-c3ccccc3)oc2c1`, with -61.6% (active).
As to `O=C1Nc2cc(Cl)ccc2/C1=C/c1cccc(OCc2ccc(Br)cc2F)c1`, the growth is -57.8% (active).
For `CC(C)c1ccc2c(N)c(C(=O)Nc3cccc(C(F)(F)F)c3)sc2n1` the value was 66.2%; for `Cc1ccc2nc(-c3ccc(-c4nnc(SCC(=O)Nc5ccc(Cl)cc5)o4)cc3)[nH]c2c1`, 53.8%.
For `Cc1ccc2nc(-c3ccc(-c4nnc(SCC(=O)Nc5ccc(Br)cc5)o4)cc3)[nH]c2c1` the value was 55.6%; for `O=C(CSc1nnc(-c2ccc(-c3nc4ccc(Cl)cc4[nH]3)cc2)o1)Nc1ccccc1`, 42.1%; for `COc1ccc2oc(=O)c(-c3csc(N/N=C(\C)c4cc(OC)c(OC)c(OC)c4)n3)cc2c1`, 107%.
As for `O=C1CC(c2ccc(I)cc2)OC2C=Cc3ccccc3C12` (stereo not given), the growth is 89%.
For `COc1cnc2c(c1)C(=O)c1c-2n(CCCNCCO)c(=O)c2cc(OC)c(OC)cc12`, the growth is 61.3%.
`O=c1c2ccccc2nc(COc2ccccc2)n1/N=C/c1ccc(N2CCOCC2)cc1`: the growth is 100%.
In the case of `Clc1ccccc1Nc1nnc(-c2c[nH]c3ccccc23)o1`, the growth was -0.476% (active).
`OCC1(CCCc2ccccc2)CCCN(c2nccc3ccccc23)C1` (stereo not given): the growth was 22.7%.
For `COc1cc(C2CC(c3cc(OC)c(OC)c(OC)c3)=Nc3c(N)nc(N)nc3N2)ccc1Oc1nc(NCCO)nc(N2CCOCC2)n1` (stereo not given) the value was 91.9%; for `COc1cc2c3c(n(CCCN4CCC[C@@H]4CO)c(=O)c2cc1OC)-c1cc2c(cc1C3=O)OCO2`, -15.4% (active).
For `O/N=C(\CSc1nnc(-c2c[nH]c3ccccc23)n1-c1ccccc1)c1ccc(Br)cc1` the value was -36.3% (active); for `COc1ccc(N=Nc2c(N)nn3c(-c4cc5cc(Br)ccc5oc4=O)ccnc23)cc1`, 102%; for `COc1ccc(N=Nc2c(N)nn3c(N)c(C#N)c(-c4ccc(F)cc4)nc23)cc1`, 74%.
Turning to `COc1cc(CNC(=O)[C@]23CCC(C)(C)CC2C2=CCC4[C@@]5(C)CCC(OC(C)=O)C(C)(C)C5CC[C@@]4(C)[C@]2(C)CC3)ccc1OCc1cn(-c2ccc(Cl)cc2Cl)nn1` (stereo not given in full), the growth was 105%.
Then `COc1ccc(NC(=O)[C@H](C)N)cc1C(=O)Nc1cccc(C2CC(=O)c3c(cc(OC)c(OC)c3OC)O2)c1` (stereo not given in full), with 69.8%; and `Cc1ccc(-c2cc(C(=O)N=Nc3c(O)[nH]c4ccccc34)c3ccccc3n2)cc1`, with 28.2%.
On to `COc1ccc2nc(Nc3cccc(NC(=O)c4ccc(CN5CCCN(C)CC5)c(C(F)(F)F)c4)c3)ccc2c1`, for which the growth was -28% (active).
Then `O=C(/C=C/c1cccc(OCc2ccc(F)cc2)c1)c1nc2ccccc2[nH]1`, with 8% (active).
For `O=C(O)c1ccc(-c2ccc(/C=N/NC(=O)c3[nH]c4ccc(Br)cc4c3-c3ccccc3)o2)cc1` the value was -18.5% (active); for `COc1cc2c3c(n(CCCNC(C)C)c(=O)c2cc1OC)-c1nc2c(cc1C3=O)OCO2`, 71.6%; for `Cn1cc(/C=C(/SS/C(=C/c2cn(C)c3cccc(C(=O)O)c23)C(=O)O)C(=O)O)c2c(C(=O)O)cccc21`, 99.2%.
For `CC1=C(C(=O)OCc2ccccc2)C(c2ccc(-n3cncn3)cc2)n2c(nc3ccccc32)N1` (stereo not given) the value was 8.84% (active).

Values taken from PubChem BioAssay (NCI).
